Screening results as filed in PubChem.
HTT prom inh = inhibitors of huntingtin promoter activity. Potency, µM (titrated, usually from 57.5 µM), without a hit: top-dose activity change, negative = inhibition, usual class: inhibitors. HEK293 HTT promoter firefly luciferase reporter, 24 h. actives 0.93% (n = 48,000); further: potency means the concentration at half of the fitted maximal effect; nearly all actives have a fitted effect of over 50% in size
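Quantitative HTS used concentration series of up to 57.5 uM final on HEK293 luciferase reporter cells, 24 h at 37 degrees C. Readout was Dual-Glo firefly luminescence.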
HTT-AS act = activators of huntingtin-antisense promoter activity; HEK293 HTT-AS promoter firefly luciferase reporter, 24 h; response scale: percent change from vehicle, -100% = no light; Potency, µM (doses to about 57.5 µM), without a hit: at the highest dose activity change, positive = activation, usual class: activators; actives 0.24% (n = 48,000); further: potency means the concentration at half of the fitted maximal effect; nearly all actives have a fitted effect of over 55% in size
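Firefly luciferase signal from promoter-reporter HEK293 cells was scaled between vehicle (0%) and zero RLU (-100%). Compounds were tested at final concentrations of up to 57.5 uM over 24 h at 37 degrees C. PTC124 at 50 uM final served as control inhibitor.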
NTMT1 inh = inhibitors of human N-terminal methyltransferase NTMT1; Q9BV86; NTMT1 MTase-Glo SAH luminescence, purified enzyme; Potency, µM (doses to about 114 µM), for inactives: top-dose activity change, negative = inhibition, usual class: inhibitors; actives 2.5% (n = 59,000); AID 1645870;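 further: potency means the concentration at half of the fitted maximal effect; plate controls were DMSO vehicle for no effect and no enzyme for full effect; nearly all actives have a fitted effect of over 65% in size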
Target sequence (Q9BV86 whole entry, looked up): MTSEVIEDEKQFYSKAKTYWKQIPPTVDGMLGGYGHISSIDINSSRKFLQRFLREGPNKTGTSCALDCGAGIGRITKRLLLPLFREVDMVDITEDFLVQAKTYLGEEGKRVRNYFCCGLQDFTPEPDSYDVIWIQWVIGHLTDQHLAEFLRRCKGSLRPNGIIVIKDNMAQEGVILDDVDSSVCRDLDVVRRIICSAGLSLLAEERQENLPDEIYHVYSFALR
Sfp qHTS opt = inhibits purified B. subtilis Sfp PPTase. shares compounds with NTMT1 inh. purified Sfp PPTase enzyme activity, qHTS. Potency, µM (doses to about 114 µM), for the others: at the highest dose activity change, negative = inhibition, hits mostly inhibitors. actives 78% (n = 230). AID 540350
Bsub HM489 growth = reduces growth of B. subtilis HM489 strain; Potency, µM (top dose mostly 114 µM), for the others: at the highest dose activity change, negative = inhibition, most hits filed as inhibitors; actives 50% (n = 220); B. subtilis HM489 (acpS-) growth, BacTiter-Glo, 5 h; shares compounds with NTMT1 inh
Sfp PPTase gel = inhibitors of Bacillus subtilis Sfp PPTase, gel-based followup. AID 540355. Potency, µM (series often up to 250 µM), without a hit: top-dose activity change, negative = inhibition, usual class: inhibitors. purified Sfp PPTase, gel-based product detection. shares compounds with NTMT1 inh. actives 54% (n = 220)
Sfp SAR2 = inhibitors of Bacillus subtilis Sfp PPTase, SAR round 2; shares compounds with NTMT1 inh; purified Sfp enzyme, PPTase activity, qHTS; Potency, µM (series often up to 57.1 µM), without a hit: at the top dose activity change, negative = inhibition, hits mostly inhibitors; actives 87% (n = 230); AID 602370
HSD17B4 counter = counter-screen for HPGD inhibitors: human HSD17B4 inhibition; Potency, µM (highest dose often 57.1 µM), without a hit: at the top dose activity change, negative = inhibition, hits mostly inhibitors; shares compounds with NTMT1 inh; actives 10% (n = 230); purified HSD17B4, estradiol/NAD+, NADH fluorescence
ALDH1A1 counter = ALDH1A1 (human) inhibition, HPGD counter-screen; shares compounds with NTMT1 inh; recombinant ALDH1A1, NADH fluorescence, propionaldehyde/NAD+; Potency, µM (top dose mostly 57.1 µM), for the others: top-dose activity change, negative = inhibition, hits mostly inhibitors; actives 93% (n = 230); AID 743195
Target sequence (P00352 whole entry, looked up): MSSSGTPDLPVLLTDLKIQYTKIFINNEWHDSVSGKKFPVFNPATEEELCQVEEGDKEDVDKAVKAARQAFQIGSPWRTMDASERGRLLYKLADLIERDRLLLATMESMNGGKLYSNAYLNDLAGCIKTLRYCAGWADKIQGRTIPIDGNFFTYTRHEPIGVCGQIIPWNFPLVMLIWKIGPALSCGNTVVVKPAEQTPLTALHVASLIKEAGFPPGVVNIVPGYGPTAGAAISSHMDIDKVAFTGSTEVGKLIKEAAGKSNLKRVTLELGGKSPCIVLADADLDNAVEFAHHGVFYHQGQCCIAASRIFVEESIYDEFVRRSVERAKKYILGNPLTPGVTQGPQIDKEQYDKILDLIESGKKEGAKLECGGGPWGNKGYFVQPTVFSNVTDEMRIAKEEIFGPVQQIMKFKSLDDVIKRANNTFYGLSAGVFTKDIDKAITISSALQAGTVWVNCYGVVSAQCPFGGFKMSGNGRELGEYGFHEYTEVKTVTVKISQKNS
NNMT inh = human NNMT inhibition, NTMT1 counter-screen | shares compounds with NTMT1 inh | Potency, µM (doses to about 57.1 µM), without a hit: at the highest dose activity, negative = inhibition, most hits filed as inhibitors | AID 1645878 | NNMT MTase-Glo luminescence, SAH detection | actives 10% (n = 120)
Numbers without * were called inactive; ? = inconclusive; / = no result given; ! = a repeat was not active; [ ] = another dose, or the depositor's remark. Shown are actives, neighbours in structure and some others; about 2.4% of the full set was active somewhere. The call rests on the fitted dose curve; in most records, active means well fitted curve in the direction sought with a large enough effect; inconclusive means small, poorly fitted or top-dose-only effect, or another doubt; inactive means no such curve, though single readings can be large; an effect the other way counts as inactive or inconclusive.

SMILES | HTT prom inh | HTT-AS act | NTMT1 inh | others
O=C(O)c1cccnc1Nc1cccc(C(F)(F)F)c1 | -4.5% | -15.0% | ?
COc1cccc(-c2cn(-c3ccc(CCN4CCC(O)CC4)cc3)c3ncnc(N)c23)c1 | / | / | 12.6µM* | NNMT inh=?
CN(C)[C@@H]1C(=O)C(C(N)=O)=C(O)[C@@]2(O)C(=O)C3=C(O)c4c(O)cccc4C[C@H]3C[C@@H]12 | ? | -27.9% | ?
COc1ccc(-c2cnc3c(-c4cccc5ncccc45)cnn3c2)cc1 | / | / | -1.8%[57.5 µM]
FC(F)(F)c1cccc(N2CCN(C(=S)Nc3ccc4ccccc4n3)CC2)c1 | / | / | / | Sfp qHTS opt=5.91µM*;Bsub HM489 growth=?;Sfp PPTase gel=0.316µM*;Sfp SAR2=10.2µM*;HSD17B4 counter=-22.9%;ALDH1A1 counter=6.81µM*
Cc1cc(C)nc(NC(=S)N2CCN(Cc3cccc4ccccc34)CC2)c1 | / | / | ? | Sfp qHTS opt=4.69µM*;Bsub HM489 growth=?;Sfp PPTase gel=10µM*;Sfp SAR2=8.13µM*;HSD17B4 counter=-10.8%;ALDH1A1 counter=21.5µM*
CCS(=O)(=O)c1ncc(N(Cc2ccccc2)Cc2ccco2)c(C(=O)Nc2cccc(Cl)c2C)n1 | ? | -24.0% | 1.2%
NCCOc1cc(C(=O)Nc2cc(OCCN)c3ccccc3n2)nc(C(=O)Nc2cc(OCCN)c3ccccc3n2)c1 | / | / | 22.4µM* | NNMT inh=-12.1%
CN(C)c1ccc(CNC(=O)c2ccc3nc(Cc4ccccc4)oc3c2)cc1 | ? | -27.1% | -10.1%
CC(C)CCn1c(CN2CCN(C(=O)C(C)C)CC2)nc2c1c(=O)n(C)c(=O)n2C | / | / | 9.2%
CC1CCN(S(=O)(=O)c2ccc(C(=O)Nc3nc4ccc(F)cc4s3)cc2)CC1 | -22.7% | -23.8% | 18.3%
CC(C)=CCC[C@](C)(O[C@@H]1O[C@H](CO[C@@H]2OC[C@@H](O)[C@H](O)[C@H]2O)[C@@H](O)[C@H](O)[C@H]1O)[C@H]1CC[C@]2(C)[C@@H]1[C@H](O)C[C@@H]1[C@@]3(C)CC[C@H](O[C@@H]4O[C@H](CO)[C@@H](O)[C@H](O)[C@H]4O)C(C)(C)[C@@H]3CC[C@]12C | / | / | -6.4%[29.8 µM]
Clc1ccc(Nc2nnc(Cc3ccncc3)c3ccccc23)cc1 | ? | -19.7% | 89.1µM*! | NNMT inh=?
Cc1cc(C)nc(NC(=S)N2CCN(c3cccc(S(C)(=O)=O)c3)CC2)c1 | / | / | ? | Sfp qHTS opt=4.69µM*;Bsub HM489 growth=15.2%;Sfp PPTase gel=15.8µM*;Sfp SAR2=2.89µM*;HSD17B4 counter=-25.1%;ALDH1A1 counter=15.2µM*
Cc1ccc(OCCn2c(CCNC(=O)c3cccc(N)c3)nc3ccccc32)cc1 | / | / | -0.3%[57.5 µM]
Cc1cc(C)nc(NC(=S)N2CCN(c3nccc4ccccc34)CC2)c1 | / | / | ? | Sfp qHTS opt=2.64µM*;Bsub HM489 growth=?;Sfp PPTase gel=-63.1%;Sfp SAR2=9.13µM*;HSD17B4 counter=-22.8%;ALDH1A1 counter=9.61µM*
O=C1c2ccccc2-c2onc3c(N4CCN(C5CCCCC5)CC4)cc(NCCO)c1c23 | -6.9% | -14.1% | ?
CC1COC(Nc2ccc3ncnc(Nc4ccc(OCc5nccs5)c(Cl)c4)c3c2)=N1 (stereo not given) | / | / | -21.3%[57.5 µM]
O=C(O)CSc1cc(NS(=O)(=O)c2ccc(Br)cc2)c2ccccc2c1O | / | / | 28.2µM* | NNMT inh=?
Cc1ccc(NC(=O)Cn2c(=O)n(CCCC(=O)NCc3ccc4c(c3)OCO4)c(=O)c3ccccc32)cc1 | -8.8% | -1.9% | -19.2%
COC(=O)C1=C(C)NC(C)=C(C(=O)O[C@@H]2CCCN(Cc3ccccc3)C2)[C@@H]1c1cccc([N+](=O)[O-])c1 | ? | -42.2% | ? | NNMT inh=2.7%
CCOc1ccc(C(=O)Nc2c(C(=O)c3ccccc3)oc3ccccc23)cc1 | 12.1% | -2.3% | 4.6%
CCN(Cc1cccnc1)C(=O)CN(c1ccc(OC)nc1)S(=O)(=O)c1ccccc1C | / | / | 16.1%[57.5 µM]
CN(C)CCCn1cc(C2=C(c3c[nH]c4ccccc34)C(=O)NC2=O)c2ccccc21 | / | / | 25.1µM* | NNMT inh=?
COc1cc(-c2nc3cnccn3c2Nc2ccc(C(C)C)cc2)ccc1O | ? | -42.8% | 0.2%
Cc1ccc(C2N=C(Nc3nc4ccccc4o3)NC3=C2C(=O)CCC3)cc1 (stereo not given) | / | / | 2.3%
